For assay [1], the target named is rat CYP2A1, Cyp2a1 (gene 24894) (UniProt P11711). Put plainly: NVS_ADME_rCYP2A1: NovaScreen (NVS) CYP450-related Enzyme Activity (ADME) Assay for rat CYP2A1 (AID 2283114; active = hit-call score of the fitted dose curve at least 0.9, where 1 is the maximum; inactive = score below 0.9). The gist of the method: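 Recombinant rat CYP2A1, cell-free, fluorogenic substrate turnover read by fluorescence intensity 0.75 h after dosing. Primary screen at 10 uM in duplicate; actives rerun as concentration-response up to 20 uM; loss of signal versus acetonitrile control.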

For assay [2], the target named is rat CYP2A2, Cyp2a2 (gene 24895) (UniProt P15149). The experiment in a line: NVS_ADME_rCYP2A2: NovaScreen (NVS) CYP450-related Enzyme Activity (ADME) Assay for rat CYP2A2 (AID 2283116). An outline of the steps:
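Cell-free recombinant rat CYP2A2 activity with fluorogenic substrate, fluorescence read 0.2 h after dosing. Chemicals screened at 10 uM in duplicate, hits then run in concentration-response up to 20 uM; signal loss versus acetonitrile baseline.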

The target in assay [3] is rat CYP2C11, Cyp2c11 (gene 29277) (UniProt P08683). The experiment in a line: NVS_ADME_rCYP2C11: NovaScreen (NVS) CYP450-related Enzyme Activity (ADME) Assay for rat CYP2C11 (AID 2283118). The gist of the method: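 Cell-free recombinant rat enzyme with fluorescent substrate; readout 0.33 h after dosing, loss of signal versus acetonitrile control. Initial duplicate single-point at 10 uM; actives rerun in concentration series.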
Chain of rat CYP2C11, Cyp2c11 (gene 29277) (P08683 whole entry, looked up): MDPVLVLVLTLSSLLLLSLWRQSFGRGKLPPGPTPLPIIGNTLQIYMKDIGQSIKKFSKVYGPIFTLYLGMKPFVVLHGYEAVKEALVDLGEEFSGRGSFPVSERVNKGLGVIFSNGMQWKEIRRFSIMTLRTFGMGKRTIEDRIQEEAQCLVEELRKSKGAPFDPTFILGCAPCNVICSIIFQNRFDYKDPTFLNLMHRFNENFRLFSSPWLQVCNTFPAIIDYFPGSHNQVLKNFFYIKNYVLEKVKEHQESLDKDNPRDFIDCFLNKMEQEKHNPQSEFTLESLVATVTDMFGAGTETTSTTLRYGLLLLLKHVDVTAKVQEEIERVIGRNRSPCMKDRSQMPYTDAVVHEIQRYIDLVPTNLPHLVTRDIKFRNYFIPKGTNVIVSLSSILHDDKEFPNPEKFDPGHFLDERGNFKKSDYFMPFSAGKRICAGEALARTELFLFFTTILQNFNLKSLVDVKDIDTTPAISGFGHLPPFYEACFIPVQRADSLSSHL

The target of assay [4] is rat CYP2C13, Cyp2c13 (gene 171521) (UniProt P20814). Put plainly: NVS_ADME_rCYP2C13: NovaScreen (NVS) CYP450-related Enzyme Activity (ADME) Assay for rat CYP2C13 (AID 2283121). The gist of the method:
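Recombinant rat CYP2C13 with fluorogenic substrate, 0.75 h cell-free incubation; primary screen in duplicate at 10 uM, actives followed in concentration series. Fluorescence loss relative to acetonitrile control indicates inhibition.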

Assay [5] deals with human Acid Phosphatase 1 (ACP1), ACP1 (gene 52) (UniProt P24666). Put plainly: NVS_ENZ_hACP1: NovaScreen (NVS) Enzymatic Assay for human Acid Phosphatase 1 (ACP1) (AID 2283136). An outline of the steps:
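Recombinant enzyme expressed in Sf9 cells, tested cell-free; activity read by fluorescence with electrophoretic mobility shift separation of substrate and product, 1.5 h after dosing. Primary screen in duplicate at 25 uM, actives then run in concentration series; loss of signal versus DMSO.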

The target of assay [6] is human AKT serine/threonine Kinase 1 (AKT1), AKT1 (gene 207) (UniProt P31749). Put plainly: NVS_ENZ_hAKT1: NovaScreen (NVS) Enzymatic Assay for human AKT serine/threonine Kinase 1 (AKT1) (AID 2283138). An outline of the steps: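 Recombinant AKT1, specific substrate, cell-free; 1 h; fluorescence intensity/electrophoretic mobility shift. Duplicate single-point 25 uM, then singleton CRC max 50 uM. DMSO = negative control/baseline; signal loss = inhibition.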
Chain of human AKT serine/threonine Kinase 1 (AKT1), AKT1 (gene 207) (P31749 whole entry, looked up): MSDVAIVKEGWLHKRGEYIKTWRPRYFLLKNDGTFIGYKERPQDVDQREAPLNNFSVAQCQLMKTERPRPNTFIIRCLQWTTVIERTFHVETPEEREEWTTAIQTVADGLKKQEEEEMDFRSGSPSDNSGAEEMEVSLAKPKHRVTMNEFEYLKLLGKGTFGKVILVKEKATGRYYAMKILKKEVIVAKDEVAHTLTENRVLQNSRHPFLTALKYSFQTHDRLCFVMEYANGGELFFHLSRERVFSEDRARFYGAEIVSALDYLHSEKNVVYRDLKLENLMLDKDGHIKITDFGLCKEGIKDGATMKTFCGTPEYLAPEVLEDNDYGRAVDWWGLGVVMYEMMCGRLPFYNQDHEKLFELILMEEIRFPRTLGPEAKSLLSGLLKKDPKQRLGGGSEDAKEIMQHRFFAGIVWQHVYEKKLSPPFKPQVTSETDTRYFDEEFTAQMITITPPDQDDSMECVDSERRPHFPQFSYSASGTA

For assay [7], the target named is human Caspase 8 (CASP8), CASP8 (gene 841) (UniProt Q14790). Put plainly: NVS_ENZ_hCASP8: NovaScreen (NVS) Enzymatic Assay for human Caspase 8 (CASP8) (AID 2283146). An outline of the steps: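 E. coli-expressed enzyme was used in a cell-free fluorogenic substrate assay read 1 h after dosing. Loss of signal was scored relative to DMSO, and the primary screen was run in duplicate at 25 uM.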

For assay [8], the target named is human Casein Kinase 1-delta (CK1D), CSNK1D (gene 1453) (UniProt P48730). Put plainly: NVS_ENZ_hCK1D: NovaScreen (NVS) Enzymatic Assay for human Casein Kinase 1-delta (CK1D) (AID 2283148). The gist of the method:
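Recombinant human CK1-delta, cell-free; fluorescent substrate with electrophoretic mobility-shift separation of product, read 1 h after dosing. Single 25 uM duplicate screen, then concentration-response up to 50 uM; loss of signal vs DMSO.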

Assay [9] has as its target human Colony Stimulating Factor 1 Receptor (CSF1R), CSF1R (gene 1436) (UniProt P07333). Put plainly: NVS_ENZ_hCSF1R: NovaScreen (NVS) Enzymatic Assay for human Colony Stimulating Factor 1 Receptor (CSF1R) (AID 2283150). An outline of the steps:
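Cell-free recombinant human CSF1R kinase with fluorescent substrate, product separated by electrophoretic mobility shift; read 1 h after dosing. Primary screen at 25 uM in duplicate, actives then in concentration-response up to 50 uM, relative to DMSO.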

The target in assay [10] is human Elastase, ELANE (gene 1991) (UniProt P08246). The experiment in a line: NVS_ENZ_hElastase: NovaScreen (NVS) Enzymatic Assay for human Elastase (AID 2283153). An outline of the steps:
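Cell-free elastase from human neutrophils, 1.5 h after dosing, activity read by absorbance. Primary screen in duplicate at 25 uM; hits (e.g., 30% inhibition) rerun in singleton concentration-response up to 50 uM, fitted versus DMSO.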

Assay [11] concerns the target Cytochrome P450 3A4 (Homo sapiens) (UniProt P08684). The experiment in a line: NVS_ADME_hCYP3A4: NovaScreen (NVS) CYP450-related Enzyme Activity (ADME) Assay for human CYP3A4 (AID 2283110). The gist of the method: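 Cell-free recombinant enzyme expressed in insect cells; fluorescent substrate turnover read after 0.33 h, acetonitrile as negative control. Primary screen in duplicate at 10 uM, actives then tested in concentration series.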

The target in assay [12] is human Caspase 5 (CASP5), CASP5 (gene 838) (UniProt P51878). Put plainly: NVS_ENZ_hCASP5: NovaScreen (NVS) Enzymatic Assay for human Caspase 5 (CASP5) (AID 2283137). An outline of the steps:
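E. coli-derived enzyme, cell-free, 2 h incubation, fluorescence intensity. 25 uM duplicate single-point; hits → concentration series to 50 uM. DMSO baseline, positive/negative controls on every plate.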

The next assay deals with CDK2 (gene 1017) (UniProt P24941). Put plainly: NVS_ENZ_hCDK2: NovaScreen (NVS) Enzymatic Assay for human Cyclin-Cependent Kinase 2 (CDK2) (AID 2283144). An outline of the steps: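 Cell-free recombinant human CDK2 with fluorescent substrate, product separated by electrophoretic mobility shift; 1 hr read. Primary screen at 25 uM in duplicate, actives retested in concentration-response up to 50 uM; loss of signal versus DMSO.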

Assay [13] has as its target human CYP2C9, CYP2C9 (gene 1559) (UniProt P11712). Put plainly: NVS_ADME_hCYP2C9: NovaScreen (NVS) CYP450-related Enzyme Activity (ADME) Assay for human CYP2C9 (AID 2283108). An outline of the steps: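 Recombinant human CYP2C9 expressed in SF9 cells, fluorogenic substrate, fluorescence read 0.75 h after dosing. Chemicals first run in duplicate at 10 uM, with actives followed in concentration series; loss of signal versus acetonitrile baseline.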

Assay [14] addresses human Caspase 4 (CASP4), CASP4 (gene 837) (UniProt P49662). Put plainly: NVS_ENZ_hCASP4: NovaScreen (NVS) Enzymatic Assay for human Caspase 4 (CASP4) (AID 2283143). An outline of the steps: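 The cell-free assay used E. coli-expressed enzyme with a fluorogenic substrate, read 2 h after dosing. Signal loss was scored versus DMSO. Screening was in duplicate at 25 uM, then singleton concentration-response up to 50 uM.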

Assay [15] addresses human Beta-secretase (BACE), BACE1 (gene 23621) (UniProt P56817). Put plainly: NVS_ENZ_hBACE: NovaScreen (NVS) Enzymatic Assay for human Beta-secretase (BACE) (AID 2283140).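 Note: hits are inhibitors that reduce fluorescent substrate signal versus DMSO.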 The gist of the method:
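Compounds were first tested in duplicate at 25 uM, then actives in concentration series, against recombinant BACE1 from SF9 cells. Enzyme activity was measured by fluorescence intensity 1 hour after dosing, with DMSO as negative control.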

Assay [16] has as its target human AKT serine/threonine Kinase 2 (AKT2), AKT2 (gene 208) (UniProt P31751). Put plainly: NVS_ENZ_hAKT2: NovaScreen (NVS) Enzymatic Assay for human AKT serine/threonine Kinase 2 (AKT2) (AID 2283141). An outline of the steps:
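Cell-free fluorescence/electrophoretic mobility shift readout of recombinant human AKT2 activity, 1 h after chemical dosing. Duplicate primary screen at 25 uM, then singleton concentration-response up to 50 uM; loss of signal versus DMSO baseline.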

The term AC50 denotes the midpoint of the concentration-response curve, whichever way the signal moves.

Several values for one entry are separate records, joined by “and”; a condition that tells them apart may be missing. Equal values may be shown once. Inconclusive results are not listed. Activity calls are given as the source filed them. Rule for the calls, unless noted: active = hit-call score of the fitted dose curve at least 0.9, where 1 is the maximum; inconclusive = response in the unintended direction; inactive = score below 0.9.

Chain of human Beta-secretase (BACE), BACE1 (gene 23621) (P56817 whole entry, looked up): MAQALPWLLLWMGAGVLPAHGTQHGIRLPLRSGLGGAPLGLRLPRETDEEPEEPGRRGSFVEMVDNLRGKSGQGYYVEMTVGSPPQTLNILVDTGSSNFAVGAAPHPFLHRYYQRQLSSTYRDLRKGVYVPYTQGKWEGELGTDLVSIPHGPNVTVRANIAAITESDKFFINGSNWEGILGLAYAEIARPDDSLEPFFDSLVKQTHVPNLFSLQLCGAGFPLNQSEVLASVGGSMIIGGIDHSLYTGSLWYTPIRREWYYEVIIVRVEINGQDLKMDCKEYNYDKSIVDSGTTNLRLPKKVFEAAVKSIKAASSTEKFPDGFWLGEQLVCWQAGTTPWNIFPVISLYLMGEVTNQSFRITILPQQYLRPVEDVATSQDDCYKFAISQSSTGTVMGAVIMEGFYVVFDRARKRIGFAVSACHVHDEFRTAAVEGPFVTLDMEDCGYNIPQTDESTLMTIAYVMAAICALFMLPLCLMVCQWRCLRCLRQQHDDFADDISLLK
Chain of human Casein Kinase 1-delta (CK1D), CSNK1D (gene 1453) (P48730 whole entry, looked up): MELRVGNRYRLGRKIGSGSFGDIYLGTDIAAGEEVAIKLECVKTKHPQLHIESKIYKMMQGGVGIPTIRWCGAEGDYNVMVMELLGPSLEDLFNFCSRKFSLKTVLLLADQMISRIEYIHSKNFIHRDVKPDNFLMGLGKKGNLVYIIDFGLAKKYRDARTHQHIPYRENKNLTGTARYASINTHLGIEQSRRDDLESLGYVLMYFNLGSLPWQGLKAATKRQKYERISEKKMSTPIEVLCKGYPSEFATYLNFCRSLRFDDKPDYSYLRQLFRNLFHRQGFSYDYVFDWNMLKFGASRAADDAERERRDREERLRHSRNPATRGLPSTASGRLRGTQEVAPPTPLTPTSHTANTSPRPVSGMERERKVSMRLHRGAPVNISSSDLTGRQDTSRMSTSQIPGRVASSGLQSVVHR
Chain of human Elastase, ELANE (gene 1991) (P08246 whole entry, looked up): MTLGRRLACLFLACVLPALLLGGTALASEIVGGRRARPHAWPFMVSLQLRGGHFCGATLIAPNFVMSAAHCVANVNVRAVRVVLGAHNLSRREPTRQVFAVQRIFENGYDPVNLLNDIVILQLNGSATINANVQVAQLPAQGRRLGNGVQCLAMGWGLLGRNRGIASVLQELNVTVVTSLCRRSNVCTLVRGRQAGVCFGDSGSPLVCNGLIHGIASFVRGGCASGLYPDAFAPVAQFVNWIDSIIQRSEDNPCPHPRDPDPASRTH
Chain of human CYP2C9, CYP2C9 (gene 1559) (P11712 whole entry, looked up): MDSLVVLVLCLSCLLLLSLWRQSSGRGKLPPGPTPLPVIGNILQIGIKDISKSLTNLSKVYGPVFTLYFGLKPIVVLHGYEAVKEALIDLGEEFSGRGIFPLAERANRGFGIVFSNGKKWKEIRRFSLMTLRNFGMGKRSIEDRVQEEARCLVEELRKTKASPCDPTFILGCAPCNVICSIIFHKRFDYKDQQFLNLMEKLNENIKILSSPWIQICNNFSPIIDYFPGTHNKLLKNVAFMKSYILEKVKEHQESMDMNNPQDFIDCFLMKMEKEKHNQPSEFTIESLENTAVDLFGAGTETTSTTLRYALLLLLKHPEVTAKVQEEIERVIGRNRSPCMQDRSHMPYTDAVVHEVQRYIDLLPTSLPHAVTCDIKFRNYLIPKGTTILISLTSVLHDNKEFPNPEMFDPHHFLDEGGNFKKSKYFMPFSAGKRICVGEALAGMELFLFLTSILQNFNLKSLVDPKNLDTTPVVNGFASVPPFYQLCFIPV
Chain of Cytochrome P450 3A4 (Homo sapiens) (P08684 whole entry, looked up): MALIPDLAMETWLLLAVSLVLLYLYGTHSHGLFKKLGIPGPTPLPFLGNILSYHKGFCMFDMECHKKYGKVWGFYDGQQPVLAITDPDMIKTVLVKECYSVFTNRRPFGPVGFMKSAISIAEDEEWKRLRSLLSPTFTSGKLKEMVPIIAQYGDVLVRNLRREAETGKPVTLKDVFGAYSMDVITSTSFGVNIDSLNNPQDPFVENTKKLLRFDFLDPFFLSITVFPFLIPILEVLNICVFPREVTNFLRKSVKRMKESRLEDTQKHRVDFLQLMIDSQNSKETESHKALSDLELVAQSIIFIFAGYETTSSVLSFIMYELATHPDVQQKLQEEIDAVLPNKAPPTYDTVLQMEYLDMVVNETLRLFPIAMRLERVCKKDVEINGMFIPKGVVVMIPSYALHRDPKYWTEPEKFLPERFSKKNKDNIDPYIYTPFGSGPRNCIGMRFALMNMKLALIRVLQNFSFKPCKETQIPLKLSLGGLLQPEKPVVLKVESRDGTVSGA
Chain of human Colony Stimulating Factor 1 Receptor (CSF1R), CSF1R (gene 1436) (P07333 whole entry, looked up): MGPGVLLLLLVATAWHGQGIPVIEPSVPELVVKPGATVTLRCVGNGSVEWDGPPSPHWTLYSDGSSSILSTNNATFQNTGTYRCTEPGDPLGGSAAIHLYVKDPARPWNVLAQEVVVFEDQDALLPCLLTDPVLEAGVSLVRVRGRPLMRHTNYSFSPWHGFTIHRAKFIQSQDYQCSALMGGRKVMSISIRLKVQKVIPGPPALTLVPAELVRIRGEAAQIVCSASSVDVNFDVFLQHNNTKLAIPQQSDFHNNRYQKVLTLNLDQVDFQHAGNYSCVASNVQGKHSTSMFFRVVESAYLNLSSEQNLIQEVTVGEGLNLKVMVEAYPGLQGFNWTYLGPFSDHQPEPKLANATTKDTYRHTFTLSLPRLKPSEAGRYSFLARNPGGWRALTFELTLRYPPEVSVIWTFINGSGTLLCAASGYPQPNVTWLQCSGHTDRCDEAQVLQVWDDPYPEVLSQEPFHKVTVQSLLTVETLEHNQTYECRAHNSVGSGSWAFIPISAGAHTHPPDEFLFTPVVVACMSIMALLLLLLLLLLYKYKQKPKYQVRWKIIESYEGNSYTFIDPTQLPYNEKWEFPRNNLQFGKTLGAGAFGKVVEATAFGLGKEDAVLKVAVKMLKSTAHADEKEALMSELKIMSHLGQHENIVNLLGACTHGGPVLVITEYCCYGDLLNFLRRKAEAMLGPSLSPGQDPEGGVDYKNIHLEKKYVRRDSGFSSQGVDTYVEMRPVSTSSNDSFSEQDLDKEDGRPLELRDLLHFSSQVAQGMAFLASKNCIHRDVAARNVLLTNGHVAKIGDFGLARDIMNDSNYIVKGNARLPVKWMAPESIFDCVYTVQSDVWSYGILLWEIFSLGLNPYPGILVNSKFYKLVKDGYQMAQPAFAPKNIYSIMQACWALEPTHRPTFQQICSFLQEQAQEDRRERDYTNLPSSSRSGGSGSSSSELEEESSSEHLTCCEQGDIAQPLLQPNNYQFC
Chain of human Acid Phosphatase 1 (ACP1), ACP1 (gene 52) (P24666 whole entry, looked up): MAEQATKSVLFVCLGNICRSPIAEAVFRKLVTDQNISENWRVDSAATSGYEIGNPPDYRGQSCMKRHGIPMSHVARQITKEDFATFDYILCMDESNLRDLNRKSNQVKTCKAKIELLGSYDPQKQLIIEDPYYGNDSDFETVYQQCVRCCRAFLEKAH
Chain of rat CYP2C13, Cyp2c13 (gene 171521) (P20814 whole entry, looked up): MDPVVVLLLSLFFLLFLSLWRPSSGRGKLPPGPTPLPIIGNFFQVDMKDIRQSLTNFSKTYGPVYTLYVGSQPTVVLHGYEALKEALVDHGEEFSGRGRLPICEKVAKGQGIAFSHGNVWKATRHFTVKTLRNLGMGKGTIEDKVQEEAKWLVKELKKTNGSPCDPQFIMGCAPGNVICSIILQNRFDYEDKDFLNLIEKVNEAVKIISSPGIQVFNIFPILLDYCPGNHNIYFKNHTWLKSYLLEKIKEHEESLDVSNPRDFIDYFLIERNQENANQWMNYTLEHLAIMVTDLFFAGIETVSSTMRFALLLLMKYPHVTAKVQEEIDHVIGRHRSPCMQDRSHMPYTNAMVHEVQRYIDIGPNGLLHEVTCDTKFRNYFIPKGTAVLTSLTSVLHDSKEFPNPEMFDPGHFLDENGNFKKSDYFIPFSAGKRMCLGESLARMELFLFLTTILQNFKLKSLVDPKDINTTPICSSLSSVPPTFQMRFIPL

Regarding `CC/C(=C(/CC)c1ccc(O)cc1)c1ccc(O)cc1`, the concentration at half-maximal activity (AC50) is 8.99 µM (active) in assay [1]; 10.2 µM (active) in assay [2]; 1.95 µM (active) and 7.02 µM (active) in assay [3]; 1.08 µM (active) and 3.79 µM (active) in assay [4]. For the same compound, the compound was classed as inactive in assay [5], in assay [6], in assay [7], in [8], in assay [9] and in assay [10].
Turning to `Cc1occc1C(=O)Nc1ccc(C(=O)N2CCC(F)(F)/C(=C\C(=O)N3CCC(N4CCCCC4)CC3)c3ccccc32)cc1`, the call in [11] was inactive.
`CC[C@H](NC(=O)c1cc(F)ccc1NS(=O)(=O)c1cccc2cccnc12)c1ccccc1`: the outcome in assay [11] and in [12] was inactive.
In the case of `c1ccc2ccccc2c1`, the result (in assay [5]; in assay [6]; with CDK2 (gene 1017); in assay [8]; in assay [9]) was inactive.
`CCN(Cc1cccnc1)C(=O)c1cccc(Cl)c1[C@]1(C)C(=O)N(Cc2ccc(OC)cc2OC)c2ccc(Cl)cc21`: the concentration at half-maximal activity (AC50) in [13] is 2.28 µM (active); in assay [11], 3.58 µM (active); in [10], 3.84 µM (active). Moreover, the compound was classed as inactive in assay [12] and in [14].
For `CC(C)(c1cc(Br)c(O)c(Br)c1)c1cc(Br)c(O)c(Br)c1`, the AC50 in assay [13] is 2.93 µM (active).
`CCCCOC(=O)CC(CC(=O)OCCCC)(OC(C)=O)C(=O)OCCCC`: the compound was classed as inactive in assay [13] and in assay [2].
As for `CCCOC(=O)c1cc(O)c(O)c(O)c1`, the compound was called inactive in [13] and in assay [11].
With `CCOC(=O)O[C@H](C)OC(=O)c1ccc2c(c1)cc(C(=O)NC1CCN(C(C)C)CC1)n2Cc1cc(-c2ccc(Cl)s2)on1`, the AC50 is 15.4 µM (active) in assay [13], 9.45 µM (active) in assay [11], 0.447 µM (active) in [15] and 23.6 µM (active) in assay [16].
On to `COc1ccc2cc(S(=O)(=O)N[C@H](CC(=O)N[C@H](Cc3ccc(CN4[C@H](C)CCC[C@@H]4C)cc3)C(=O)N(C)C(C)C)c3ccc4c(c3)OCO4)ccc2c1`, for which the figures for the AC50 in assay [11] and in assay [10] were 0.861 µM (active) and 9.38 µM (active), respectively. The outcome in [15] was inactive.
For the compound `COc1cc(C(=O)NC2CCN(C)CC2)ccc1Nc1ncc2c(n1)N(C1CCCC1)CC(F)(F)C(=O)N2C`, the AC50 in assay [13] was 6.56 µM (active); in [8] it was 18.1 µM (active); in assay [9], 11.2 µM (active). In addition, the outcome (in [15]; with CDK2 (gene 1017)) was inactive.
For the compound `Cc1oc2c(NC(=O)c3c(Cl)cccc3Cl)cccc2c1C(C)(C)O`, the AC50 in assay [11] was 7.44 µM (active). Moreover, the compound was classed as inactive in assay [9].
Regarding `Oc1ccc2ccccc2c1`, the compound was called inactive in the assay with CDK2 (gene 1017). For the same compound, the AC50 in assay [8] was 24.1 µM (active).
On to `O=C1CCC(C2CCCCC2)CC1`, for which the concentration at half-maximal activity (AC50) in [10] was 10 µM (active).
On the same count and under the same terms, the result for `Cc1c2ccccc2c(C)c2c1ccc1ccccc12` reads 14.3 µM (active).

The record behind these values is PubChem BioAssay (EPA / NIEHS).
